According to PubChem BioAssay (NCI):
Compounds without any hit were thinned out: in the full panel of roughly 79,000, 15% have a hit. Active and inactive are the calls of the source. Cut-off read from the data, not from the text of the source: active = growth inhibition above about 70%; inactive = the rest.

Assay: NCI Yeast Anticancer Drug Screen. Data for the bub3 strain (AID 167)
Conditions: S. cerevisiae bub3 mutant strain, at 50.0 µM, active compounds read high
Summary of the method: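 In this screen, a yeast mutant lacking normal mitotic checkpoint function is challenged with compound. Relative growth versus vehicle gives the inhibition value.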

| SMILES | growth inhibition |
| --- | --- |
| CNC(=O)c1ccccc1C(O)c1ccc(C)cc1 (stereo not given) | 37.6% (inactive) |
| CCN(CCC#N)c1cccc(C)c1 | -16.8% (inactive) |
| C=CCN(CC=C)C(=O)C(=C)C | 3.7% (inactive) |
| CC(=O)Nc1cc(-c2ccccc2)cc(-c2ccccc2)c1 | 10.7% (inactive) |
| Nc1cc(=O)[nH]c(=S)n1-c1ccccc1 | -2.5% (inactive) |
| CCCCN(CCCC)/C(=C/C(=O)OC)C(=O)OC | 26.9% (inactive) |
| Oc1ccc2c(c1)-c1ccccc1C2 | 37.3% (inactive) |
| Cc1ccccc1N=Nc1c(-c2ccccc2)nn(C(N)=S)c1-c1ccccc1 | 0.95% (inactive) |
| COc1ccc(CC(NC(=O)OCc2ccccc2)C(=O)O)cc1 (stereo not given) | 18.7% (inactive) |
| Nc1cccc(CC(=O)c2ccccc2)n1 | -3.05% (inactive) |
| CN(C)CC(C)(C)C(=O)c1ccc(F)cc1 | 1.7% (inactive) |
| CCCC1OCC(O)C(C(O)C(=O)CN(Cc2ccccc2)Cc2ccccc2)O1 (stereo not given) | -3.8% (inactive) |
| O=C1C2C3C=CC(C2C(=O)N1COP(=O)(O)O)C1C2C(=O)N(COP(=O)(O)O)C(=O)C2C31 (stereo not given) | -11.2% (inactive) |
| Cc1nc[nH]c(=O)c1N | 7.75% (inactive) |
| Cc1ccc(N2N=S=CC2=O)cc1 | 20.3% (inactive) |
| CC(C)(CCCCC(C)(C)C1NC(=O)N1)C1NC(=O)N1 | -9.1% (inactive) |
| CCCCCCC(=O)OC(C)CC(C)C (stereo not given) | -3.7% (inactive) |
| NNC(=O)CC(=O)Nc1ccccc1F | 0.85% (inactive) |
| Cn1c(=O)c2[nH]c(CCCCCc3nc4c([nH]3)c(=O)n(C)c(=O)n4C)nc2n(C)c1=O | -16.4% (inactive) |
| CCCCCOc1ccc2ccccc2c1 | 10.2% (inactive) |

| SMILES | growth inhibition |
| --- | --- |
| CC(O)(CNS(=O)(=O)c1ccccc1)c1ccccc1 (stereo not given) | -31.2% (inactive) |
| O=C(/C=C/c1ccc(OCCSCCCCCCCCCCSCCOc2ccc(/C=C/C(=O)c3ccc(Cl)cc3)cc2)cc1)c1ccc(Cl)cc1 | -8.95% (inactive) |
| CS(=O)(=O)CC(O)(c1ccccc1)c1ccccc1 | 1.55% (inactive) |
| CC1=CC(O)C(Br)C(C)(C)C12CCC(C)(Cl)C(Br)C2 (stereo not given) | 89.9% (active) |
| NCCCC(N)C(=O)O (stereo not given) | -42.6% (inactive) |
| CCOC(=O)Nc1nc2c(s1)c([N+](=O)[O-])cn2C | 4.6% (inactive) |
| COCCNC1CCC2(SCCS2)c2[nH]c3ccccc3c21 (stereo not given) | -9% (inactive) |
| Nc1nc(Sc2ccccn2)ccc1[N+](=O)[O-] | -12.1% (inactive) |
| CC(=O)Nc1ccc(N=C2c3ccccc3-c3ccc([N+](=O)[O-])cc32)cc1 | -5.7% (inactive) |
| O=C(NNC(=O)c1ccc(Cl)c(Cl)c1)c1ccc(Cl)c(Cl)c1 | -16.4% (inactive) |
| O=S(=O)(NCCNS(=O)(=O)c1ccccc1)c1ccccc1 | 1.55% (inactive) |
| O=C(Nc1ccc(Cl)c(Cl)c1)c1ccc(Cl)cc1 | 19.1% (inactive) |
| Nc1nc2ccccc2[nH]1 | -11.8% (inactive) |
| CC1C(c2ccccc2)OC(c2ccccc2)N1C (stereo not given) | 9.7% (inactive) |
| CCCOc1ccc(OCC(=O)c2ccccc2)cc1 | 61.5% (inactive) |
| COc1cc(/C=C\C(=O)c2cccc([N+](=O)[O-])c2)cc(OC)c1OC | 29.1% (inactive) |
| O=C([O][Sb]([O]C(=O)C(Br)Br)([c]1ccccc1)([c]1ccccc1)[c]1ccccc1)C(Br)Br | -0.1% (inactive) |
| C[N+]1(CCC[N+]2(C)CCC3(CCCCC3)CC2)CCOCC1 | -1.55% (inactive) |
| CCCCCCCCCCCCCCCCCN(C)C(=O)OCC | -7.15% (inactive) |
| O=c1oc2ccccc2c2c1Sc1ccccc1N2 | 2.05% (inactive) |

Assay: NCI Yeast Anticancer Drug Screen. Data for the mlh1 rad18 strain (AID 175)
Conditions: S. cerevisiae mlh1 rad18 strain growth inhibition; at 50.0 µM; active compounds read high
Summary of the method: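 Vehicle-treated cultures served as the reference for growth inhibition in a yeast strain carrying DNA damage repair alterations exposed to each compound.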

| SMILES | growth inhibition |
| --- | --- |
| CNC(=O)c1ccccc1C(O)c1ccc(C)cc1 (stereo not given) | 20.6% (inactive) |
| CCN(CCC#N)c1cccc(C)c1 | -7.55% (inactive) |
| C=CCN(CC=C)C(=O)C(=C)C | -4.1% (inactive) |
| CC(=O)Nc1cc(-c2ccccc2)cc(-c2ccccc2)c1 | 22.4% (inactive) |
| Nc1cc(=O)[nH]c(=S)n1-c1ccccc1 | -9.65% (inactive) |
| CCCCN(CCCC)/C(=C/C(=O)OC)C(=O)OC | 13.6% (inactive) |
| Oc1ccc2c(c1)-c1ccccc1C2 | 29.9% (inactive) |
| Cc1ccccc1N=Nc1c(-c2ccccc2)nn(C(N)=S)c1-c1ccccc1 | 19% (inactive) |
| COc1ccc(CC(NC(=O)OCc2ccccc2)C(=O)O)cc1 (stereo not given) | 6.6% (inactive) |
| Nc1cccc(CC(=O)c2ccccc2)n1 | -13.1% (inactive) |
| CN(C)CC(C)(C)C(=O)c1ccc(F)cc1 | 12.3% (inactive) |
| CCCC1OCC(O)C(C(O)C(=O)CN(Cc2ccccc2)Cc2ccccc2)O1 (stereo not given) | 3.75% (inactive) |
| O=C1C2C3C=CC(C2C(=O)N1COP(=O)(O)O)C1C2C(=O)N(COP(=O)(O)O)C(=O)C2C31 (stereo not given) | -14.1% (inactive) |
| Cc1nc[nH]c(=O)c1N | -4.85% (inactive) |
| Cc1ccc(N2N=S=CC2=O)cc1 | 34% (inactive) |
| CC(C)(CCCCC(C)(C)C1NC(=O)N1)C1NC(=O)N1 | -43.1% (inactive) |
| CCCCCCC(=O)OC(C)CC(C)C (stereo not given) | 24.2% (inactive) |
| NNC(=O)CC(=O)Nc1ccccc1F | -2.85% (inactive) |
| Cn1c(=O)c2[nH]c(CCCCCc3nc4c([nH]3)c(=O)n(C)c(=O)n4C)nc2n(C)c1=O | -16.1% (inactive) |
| CCCCCOc1ccc2ccccc2c1 | 7.15% (inactive) |

| SMILES | growth inhibition |
| --- | --- |
| CC(O)(CNS(=O)(=O)c1ccccc1)c1ccccc1 (stereo not given) | -16.6% (inactive) |
| O=C(/C=C/c1ccc(OCCSCCCCCCCCCCSCCOc2ccc(/C=C/C(=O)c3ccc(Cl)cc3)cc2)cc1)c1ccc(Cl)cc1 | -29.9% (inactive) |
| CS(=O)(=O)CC(O)(c1ccccc1)c1ccccc1 | 28.1% (inactive) |
| CC1=CC(O)C(Br)C(C)(C)C12CCC(C)(Cl)C(Br)C2 (stereo not given) | 89.3% (active) |
| NCCCC(N)C(=O)O (stereo not given) | -19.7% (inactive) |
| CCOC(=O)Nc1nc2c(s1)c([N+](=O)[O-])cn2C | 20.6% (inactive) |
| COCCNC1CCC2(SCCS2)c2[nH]c3ccccc3c21 (stereo not given) | 40.2% (inactive) |
| Nc1nc(Sc2ccccn2)ccc1[N+](=O)[O-] | -6.45% (inactive) |
| CC(=O)Nc1ccc(N=C2c3ccccc3-c3ccc([N+](=O)[O-])cc32)cc1 | -13.6% (inactive) |
| O=C(NNC(=O)c1ccc(Cl)c(Cl)c1)c1ccc(Cl)c(Cl)c1 | -33.1% (inactive) |
| O=S(=O)(NCCNS(=O)(=O)c1ccccc1)c1ccccc1 | 4% (inactive) |
| O=C(Nc1ccc(Cl)c(Cl)c1)c1ccc(Cl)cc1 | 13% (inactive) |
| Nc1nc2ccccc2[nH]1 | 6.95% (inactive) |
| CC1C(c2ccccc2)OC(c2ccccc2)N1C (stereo not given) | -15.2% (inactive) |
| CCCOc1ccc(OCC(=O)c2ccccc2)cc1 | 8% (inactive) |
| COc1cc(/C=C\C(=O)c2cccc([N+](=O)[O-])c2)cc(OC)c1OC | 20.7% (inactive) |
| O=C([O][Sb]([O]C(=O)C(Br)Br)([c]1ccccc1)([c]1ccccc1)[c]1ccccc1)C(Br)Br | 36.6% (inactive) |
| C[N+]1(CCC[N+]2(C)CCC3(CCCCC3)CC2)CCOCC1 | 16.8% (inactive) |
| CCCCCCCCCCCCCCCCCN(C)C(=O)OCC | -30.8% (inactive) |
| O=c1oc2ccccc2c2c1Sc1ccccc1N2 | -9.1% (inactive) |
